Pol iota inh – blocks human DNA polymerase iota activity; hit rate 1% among 390,000; Pol iota fluorescent replication assay, 10 min; Potency, µM (doses to about 115 µM), without a hit: top-dose activity, negative = inhibition, most hits filed as inhibitors; Q9UNA4; AID 588590
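Fluorescent replication assay read twice, at 0 min and 10 min after adding 50 nM (final) substrate. Enzyme (10 nM) and compounds were first incubated 15 min at room temperature; enzyme-free buffer wells were negative controls.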
POLB inh – DNA polymerase beta (human) inhibition; Potency, µM (doses to about 114 µM), inactives show top-dose activity change, negative = inhibition, actives largely listed as inhibitors; P06746; AID 485314; Pol beta primer extension/strand displacement, fluorescence kinetic; hit rate 1.3% among 340,000; further: on the % scale 0 is the no-effect control and ±100 the full control effect
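Curves were derived by four-parameter Hill fits of normalized qHTS data. The kinetic fluorescent primer-extension read was taken at 0 and 10 min after 50 nM substrate, following a 15 min room-temperature preincubation of 10 nM enzyme with compounds.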
TDP1 block – blocks human tyrosyl-DNA phosphodiesterase 1; recombinant TDP1, AlphaScreen DNA substrate cleavage; hit rate 0.28% among 350,000; Q9NUW8; Potency, µM (highest dose often 130 µM), inactives show at the top dose activity change, negative = inhibition, hits mostly inhibitors; AID 485290; further: on the % scale 0 is the no-effect control and ±100 the full control effect; nearly all actives have a fitted effect of over 40% in size
Target sequence (Q9NUW8 whole entry, looked up): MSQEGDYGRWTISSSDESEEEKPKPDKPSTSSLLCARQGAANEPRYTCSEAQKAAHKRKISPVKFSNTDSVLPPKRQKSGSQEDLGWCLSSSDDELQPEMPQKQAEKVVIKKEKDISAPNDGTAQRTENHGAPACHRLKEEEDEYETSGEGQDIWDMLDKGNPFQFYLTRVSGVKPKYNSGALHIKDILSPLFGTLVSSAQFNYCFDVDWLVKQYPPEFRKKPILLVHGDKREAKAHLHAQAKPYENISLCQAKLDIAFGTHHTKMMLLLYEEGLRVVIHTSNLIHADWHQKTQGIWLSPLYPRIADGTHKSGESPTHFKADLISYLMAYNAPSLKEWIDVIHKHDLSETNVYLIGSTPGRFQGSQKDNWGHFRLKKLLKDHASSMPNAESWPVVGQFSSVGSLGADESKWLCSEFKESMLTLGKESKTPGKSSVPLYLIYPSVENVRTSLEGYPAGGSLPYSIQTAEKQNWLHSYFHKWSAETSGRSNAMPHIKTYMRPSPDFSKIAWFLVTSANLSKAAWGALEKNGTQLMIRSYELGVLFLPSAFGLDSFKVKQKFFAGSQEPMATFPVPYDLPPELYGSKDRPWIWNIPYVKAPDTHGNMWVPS
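Tdp1 1 nM final; 15 min RT w/ cpd; substrate 15 nM, 5 min; beads 10 ug/ml, 10 min; AlphaScreen read. Neg ctrl: no enzyme.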
Pol kappa inh – inhibitors of human DNA polymerase kappa | Q9UBT6 | purified Pol kappa, fluorescent DNA synthesis assay, 10 min | Potency, µM (doses to about 107 µM), for inactives: at the top dose activity, negative = inhibition, most hits filed as inhibitors | hit rate 0.53% among 400,000 | AID 588579; further: on the % scale 0 is the no-effect control and ±100 the full control effect
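Enzyme at 10 nM met test compounds for 15 min at room temperature. Substrate addition (50 nM final) began the reaction, which was monitored by fluorescence at 0 and 10 min.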
Pol eta inh – inhibitors of human DNA polymerase eta; Q9Y253; recombinant Pol eta, fluorescent DNA replication assay; Potency, µM (top dose mostly 114 µM), for inactives: top-dose activity change, negative = inhibition, usual class: inhibitors; hit rate 1.2% among 390,000; further: on the % scale 0 is the no-effect control and ±100 the full control effect
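Fluorescent replication assay: 50 nM final substrate added after a 15 min room-temperature compound preincubation with 10 nM enzyme. Signal taken at 0 min and again at 10 min.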
* = called active by the depositor; ? = inconclusive; nt = not tested or not shown; ! = not confirmed by another sample; [ ] = remark or other dose. The list is not random: actives were taken first. Their share in the collection is about 2.4%. The call rests on the fitted dose curve; in most records, active means well fitted curve in the direction sought with a large enough effect; inconclusive means small, poorly fitted or top-dose-only effect, or another doubt; inactive means no such curve, though single readings can be large; an effect the other way counts as inactive or inconclusive. Potency means the concentration at half of the fitted maximal effect.

SMILES	Pol iota inh	POLB inh	TDP1 block	Pol kappa inh	Pol eta inh
COc1ccc(NC(=O)CN2C(=O)NC3(CCCC3)C2=O)cc1Cl	36.5%	8.4%	nt	5.6%	-3.7%
O=C(CNC(=O)c1cccc(F)c1)N/N=C/c1cc(Br)ccc1OC(=O)/C=C/c1ccco1	?	35.5µM*	0.0%	-9.0%[60.1 µM]	8.6%
O=C1C2CC=C(Cl)CC2C(=O)N1CN(Cc1ccco1)CN1C(=O)C2CC=C(Cl)CC2C1=O (centres undefined)	?	35.5µM*	nt	-3.5%	?
Cc1cccc(-n2ccnc2SCC(=O)Nc2nc3ccccc3s2)c1	?	?	6.6%	-3.2%[60.1 µM]	-4.3%
C#CCOCCOCCOCCNc1nc(N2CCN(C(=O)Cn3cc(CCCCN)nn3)CC2)nc(N2CCN(C(=O)Cn3cc(CCCN=C(N)N)nn3)CC2)n1	35.5µM*	nt	-3.7%	?	4.2%
O=C1C[C@H]2C=CCc3cccc(c32)CN1Cc1cccc(F)c1	29.0%	nt	nt	0.0%	nt
COCCNS(=O)(=O)c1cc(-c2nn(C)c(=O)c3ccccc23)ccc1C	8.4%	11.2%	-6.1%	-5.0%	?
O=C(Cn1cnc2scc(-c3ccccc3)c2c1=O)NCc1ccco1	56.2µM*	28.2µM*	-2.4%	?	22.4µM*
Cc1ccc(-c2cc(C(=O)Nc3ccccc3C(N)=O)c3ccccc3n2)o1	?	nt	nt	-20.3%	50.1µM*
Fc1ccc(-c2nnc(-c3ccc(F)cc3)o2)cc1	-14.6%	0.9%	nt	7.7%	2.8%
C=CCn1c(SCc2nc3sc(C(=O)O)c(C)c3c(=O)[nH]2)nnc1-c1ccccc1	?	-0.2%	nt	-37.3%	31.6µM*
COc1cccc(CNC(=O)CSc2nc3ccccc3nc2Cc2ccccc2)c1	-13.5%	0.4%	5.4%	-5.4%[60.1 µM]	1.8%
Cc1cc(Cl)ccc1OCC(=O)OC(C)C(=O)N(C)C (centres undefined)	50.1µM*	?	nt	-17.3%	?
Cc1ccc(NC(=O)Cn2ncc(Cl)c(Cl)c2=O)cc1S(=O)(=O)N1CCCCC1	50.1µM*	nt	-0.6%	?	-10.8%
CC1(C)S[C@@H]2[C@H](NC(=O)[C@H](N)c3ccccc3)C(=O)N2[C@H]1C(=O)O	28.2µM*	?	22.4µM*!	22.4µM*!	10µM*
Cc1ccc(SCc2nc(-c3ccc(C(=O)NCc4ccccc4Cl)cc3)oc2C)cc1	8.5%	3.2%	5.6%	4.5%	-1.9%
Cc1cc(C(=O)c2ccccc2)cc(C)c1O	77.8%	nt	nt	-1.0%	-17.0%
Cc1nnc(NC(=O)C2CC(=O)N(c3ccc4c(c3)OCCO4)C2)s1 (centres undefined)	?	nt	-9.9%[56.1 µM]	-14.7%	1.4%
CC1=C(CO)C(=O)OC([C@@H](C)C2CC[C@H]3C4C[C@H]5O[C@]56[C@@H](O)C=CC(=O)[C@]6(C)C4CC[C@]23C)C1 (some centres undefined)	?	?	nt	-18.0%	50.1µM*
COc1cc(C(c2c(C)[nH][nH]c2=O)c2c(C)[nH][nH]c2=O)ccc1OS(=O)(=O)c1ccc(C)cc1	3.55µM*	-10.4%	11.3%	-7.3%	-3.2%
C=CCOc1cccc(C2/C(=C(/O)c3ccc4c(c3)CC(C)O4)C(=O)C(=O)N2CCN2CCOCC2)c1 (centres undefined)	89.1µM*	-18.6%	6.9%	-14.2%	-3.3%
O=C(O)c1ccc(/C=C2/SC(=S)N(Cc3ccccc3)C2=O)cc1	-18.2%	-28.3%	nt	-3.5%	-16.4%
CC[n+]1c(/C=C/C=C2/N(C)c3ccccc3C2(C)C)sc2ccccc21	nt	nt	nt	26.7µM*	nt
CC1CCC(O)C/C1=C\C=C1/CCCC2(C)C1CCC2C(C)/C=C/C(C)C(C)C (centres undefined)	nt	nt	11.5%	-14.8%[19.4 µM]	nt
Nc1c(N(CCC2=CCCCC2)C(=O)c2ccccc2F)c(=O)[nH]c(=O)n1Cc1ccccc1	79.4µM*	nt	-10.1%	-16.1%	-9.6%
SMILES	Pol iota inh	POLB inh	TDP1 block	Pol kappa inh	Pol eta inh
CN(CCCc1cnc[nH]1)C(=S)NCCCN(Cc1ccc(Cl)cc1)c1ccc(Br)cn1	?	nt	nt	-16.2%	nt
CO/N=C(/C(=O)N[C@@H]1C(=O)N2C(C(=O)O)=C(CSC(=O)c3ccco3)CSC12)c1csc(N)n1 (some centres undefined)	nt	nt	nt	0.2%[19.4 µM]	nt
Cc1ccc(N/C(C(Cl)=C(Cl)Cl)=C(/Cl)[N+](=O)[O-])c(C)c1	15.8µM*	-1.9%	8.9%	0.3%	-10.4%
COc1ccc(CCN2C(=O)CC(C(N)=O)SC2=Nc2ccccc2)cc1 (centres undefined)	79.4µM*	?	nt	-20.9%	?
CC(=O)C(C(C)=O)C1(O)C(=O)c2ccccc2C1=O	3.16µM*	?	0.6%	-2.4%	89.1µM*
Nc1ccn([C@@H]2O[C@H](CO)[C@H](O)C2(F)F)c(=O)n1	nt	nt	nt	-2.5%[19.4 µM]	nt
N#CC1=C(N)CCC1	26.1%	nt	nt	12.0%	nt
CCn1c(CSc2nnc(-c3cccnc3)n2-c2ccccc2C)nc2cc(C(=O)O)ccc21	nt	3.55µM*	-3.3%	nt	nt
CCOC(=O)c1c(NC(=O)C2C3C=CC(C3)C2C(=O)O)sc2c1CCCC2 (centres undefined)	28.0%	?	6.0%	3.8%	-13.5%
COc1cc(/C=C(\C#N)C(=O)Nc2cccc(C(=O)O)c2)ccc1OCc1ccc(F)cc1	?	44.7µM*	56.2µM*	-10.8%	50.1µM*
C/C=C1\COC(C(=O)NC)(C(F)(F)F)C=C1C=C1CCCCC1 (centres undefined)	9.4%	nt	2.1%	14.1%	nt
CCOC(=O)c1c(NC(=O)COC(=O)c2cnccn2)sc(C(=O)NC)c1C	34.8%	nt	3.4%	3.4%	-10.3%
COc1ccc(/C=C2\SC(=S)N(CCC(=O)Nc3ccc(C(=O)O)cc3)C2=O)cc1OC	107.4%	?	nt	-9.2%	31.6µM*
COc1cccc(CNC(=O)C(=O)NCC(c2ccco2)S(=O)(=O)c2ccccc2)c1 (centres undefined)	-7.7%	-0.3%	2.6%	-14.5%[60.1 µM]	-3.9%
Cc1nc(SCC(=O)NC(=O)NCc2ccco2)nc(C)c1C	?	17.8µM*	-5.9%	-14.3%	-21.4%
CCCCCC(=O)N1CC2(CC(c3cccc(NC(=O)[C@@H]4CCC(=O)N4)c3)=NO2)C[C@@H]1C(N)=O (some centres undefined)	5.5%	20.8%	3.5%	-14.0%	1.1%
CC/C(=C/c1ccccc1)c1cc(Oc2ccccc2)cc2oc3ccccc3c12	4.5%	nt	nt	-17.0%	nt
Cc1[nH]n(C(N)=S)c(=O)c1N=Nc1ccc([N+](=O)[O-])cc1Cl	39.8µM*	29.4%	nt	-13.6%	-23.6%
CC(C)NS(=O)(=O)c1cc(C(F)(F)F)ccc1/C=C/C(=O)O	-2.6%	nt	nt	13.0%	nt
CS(=O)(=O)c1cccc(-c2nnc(NC(=O)c3ccc4c(c3)OCCO4)o2)c1	-23.5%	-7.1%	5.4%	-7.1%[60.1 µM]	7.2%
O=C1C[C@H]2C=CCc3cccc(c32)CN1Cc1ccc(Cl)cc1	8.9%	nt	nt	-13.4%	nt

High-throughput results from PubChem.
